Reference: article PMC5540273 (PLoS ONE, 2017)

Key:
Conditions in all cases: concentration: 1 μM, replicates: in singlicate; n = 1
ADCK4 = system: ADCK4
AKT1 = system: AKT1
AKT2 = system: AKT2
AKT3 = system: AKT3
ALK = system: ALK
AMPK-alpha1 = system: T1, AMPK-alpha1
T1 construct: gene PRKAA1

AMPK-alpha2 = system: T2, AMPK-alpha2
T2 construct: gene PRKAA2

ANKK1 = system: ANKK1
ARK5 = system: T3, ARK5
T3 construct: gene NUAK1

ASK1 = system: T4, ASK1
T4 construct: gene MAP3K5

ASK2 = system: T5, ASK2
T5 construct: gene MAP3K6

AURKA = system: AURKA
AURKB = system: AURKB
AURKC = system: AURKC
AXL = system: AXL
BIKE = system: T6, BIKE
T6 construct: gene BMP2K

BLK = system: BLK
BMPR1A = system: BMPR1A
BMPR1B = system: BMPR1B
BMPR2 = system: BMPR2
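Also: KINOMEscan kinase panel screen.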

Row | Compound | %Inh (ADCK4) | %Inh (AKT1) | %Inh (AKT2) | %Inh (AKT3) | %Inh (ALK) | %Inh (AMPK-alpha1) | %Inh (AMPK-alpha2) | %Inh (ANKK1) | %Inh (ARK5) | %Inh (ASK1) | %Inh (ASK2) | %Inh (AURKA) | %Inh (AURKB) | %Inh (AURKC) | %Inh (AXL) | %Inh (BIKE) | %Inh (BLK) | %Inh (BMPR1A) | %Inh (BMPR1B) | %Inh (BMPR2)
1 | Cn1cc(-c2ccc3c(c2)CCN3C(=O)Cc2cccc(F)c2)c2c(N)ncnc21 [GSK2603358] | 35% | 0% | 9% | 0% | 20% | 7% | 22% | 0% | 17% | 11% | 0% | 20% | 95.5% | 47% | 83% | 10% | 50% | 0% | 0% | 3%
2 | CN(c1ccc(NC(=O)Nc2cc(C(F)(F)F)ccc2F)cc1)c1ccnc(Nc2ccc(S(N)(=O)=O)cc2)n1 [GW809893] | 7% | 17% | 11% | 9% | 73% | 27% | 19% | 78% | 1% | 0% | 17% | 90.7% | 95.7% | 67% | 93.3% | 26% | 96.7% | 28% | 20% | 78%
3 | Cl.Cl.NCC(NCc1ccc(-c2ccnc3[nH]ccc23)s1)c1ccccc1 (centres unmarked) [GSK1321565] | 44% | 71% | 25% | 71% | 64% | 45% | 28% | 22% | 82% | 16% | 0% | 47% | 79% | 97.2% | 95.1% | 100% | 0% | 0% | 0% | 3%
4 | c1ccc(-c2n[nH]cc2Nc2ccnc3ccccc23)nc1 [GW694077] | 51% | 0% | 2% | 0% | 21% | 0% | 0% | 75% | 0% | 0% | 1% | 15% | 45% | 78% | 0% | 100% | 28% | 0% | 3% | 47%
5 | Cl.c1ccc(-c2ccc3c(Nc4ccc5[nH]ccc5c4)ccnc3c2)nc1 [GW440138] | 38% | 0% | 0% | 0% | 25% | 0% | 0% | 11% | 4% | 0% | 0% | 8% | 0% | 1% | 0% | 2% | 70% | 0% | 5% | 26%
6 | Clc1ccc(-c2nn3ncccc3c2-c2ccnc(Nc3ccc4c(c3)OCCO4)n2)cc1 [GW829116] | 90.4% | 13% | 0% | 0% | 0% | 0% | 0% | 0% | 0% | 0% | 0% | 18% | 0% | 0% | 0% | 0% | 48% | 0% | 0% | 0%
7 | COc1ccc(Nc2nccc(NCCNC(=O)c3cc4ccccc4s3)n2)cc1 [GSK1379896] | 29% | 0% | 0% | 0% | 6% | 0% | 0% | 6% | 3% | 0% | 0% | 16% | 0% | 17% | 14% | 4% | 23% | 0% | 0% | 0%
8 | COc1cc(Nc2nccc(-c3c(-c4cccc(NC(=O)c5c(F)cccc5F)c4)nn4ccccc34)n2)cc(OC)c1OC [GSK323521] | 0% | 8% | 0% | 5% | 14% | 20% | 23% | 13% | 8% | 5% | 4% | 48% | 90.6% | 15% | 80% | 21% | 44% | 0% | 0% | 11%
9 | Cc1ccc(C(=O)Nc2ccc(Nc3ccnc4cc(-c5nccs5)ccc34)cc2O)cc1.Cl [GW494702] | 34% | 12% | 6% | 0% | 0% | 20% | 0% | 21% | 14% | 9% | 0% | 100% | 91.3% | 61% | 9% | 9% | 97% | 0% | 0% | 12%
10 | NCCCC(NC(=O)c1cc(Br)c(-c2ccnc3[nH]ccc23)s1)c1ccccc1.O=C(O)C(F)(F)F.O=C(O)C(F)(F)F (centres unmarked) [GSK1287544] | 38% | 89% | 52% | 91.8% | 32% | 17% | 35% | 0% | 54% | 0% | 0% | 74% | 56% | 95.7% | 74% | 97.9% | 0% | 0% | 0% | 21%
11 | O=C(Nc1cccc(-c2nn3ncccc3c2-c2ccnc(Nc3ccccc3)n2)c1)c1c(F)cccc1F [GSK198271] | 31% | 0% | 16% | 0% | 38% | 12% | 15% | 69% | 38% | 0% | 6% | 65% | 32% | 64% | 100% | 16% | 97.5% | 0% | 0% | 0%
12 | FC(F)(F)c1ccc(/C=C/c2cncnc2Nc2ccc3[nH]c(Cc4ccccc4)nc3c2)cc1 [GW709199] | 0% | 0% | 0% | 0% | 23% | 0% | 3% | 0% | 6% | 0% | 0% | 0% | 5% | 0% | 0% | 0% | 3% | 4% | 0% | 0%
13 | CN(C)Cc1ccc(-c2ccc3c(Nc4ccc(Oc5ccccn5)cc4)ccnc3c2)o1 [GW567148] | 0% | 0% | 0% | 0% | 22% | 8% | 0% | 0% | 18% | 0% | 0% | 0% | 81% | 51% | 2% | 17% | 91.5% | 0% | 0% | 28%
14 | O=C(NC1CCN(c2ccnc(Nc3ccc(F)cc3)n2)C1)c1cc2ccccc2s1 (centres unmarked) [GSK1379716] | 61% | 0% | 16% | 0% | 3% | 7% | 20% | 0% | 21% | 14% | 9% | 4% | 24% | 53% | 19% | 26% | 62% | 0% | 0% | 0%
15 | O=C(Nc1cccc(-c2nn3ccccc3c2-c2ccnc(Nc3cccc(C(F)(F)F)c3)n2)c1)c1c(F)cccc1F [GSK292658] | 0% | 0% | 8% | 2% | 0% | 0% | 13% | 13% | 12% | 2% | 2% | 2% | 0% | 49% | 12% | 0% | 94% | 0% | 0% | 22%
16 | COc1cccc(C(=O)Nc2cccc(Oc3ccc4nc(NC(=O)C5CC5)cn4n3)c2)c1 | 39% | 19% | 0% | 3% | 0% | 23% | 0% | 0% | 0% | 7% | 0% | 55% | 81% | 74% | 65% | 18% | 95.3% | 10% | 13% | 0%
